ugtP null kill: growth inhibition of ugtP-null S. aureus, primary screen, RN4220 ugtP deletion, OD600; 16 h; growth inhibition, % (test concentration not listed); 330,000 compounds, 0.54% hits; AID 1259309, 2017; in the data active = growth inhibition above about 68%;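 also: plate controls were untreated wells for no effect and antibiotic for full effect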
Mtb hypoxia inh: PubChem AID 1159583. M. tuberculosis hypoxia-regulated fluorescent reporter, fluorescence. fluorescence inhibition, % (no concentration beside the values). 300,000 compounds, 0.1% hits; in the data active = fluorescence inhibition mostly above about 23%, no sharp cut-off; inactive = mostly below about 17%
CCHF vOTU inh: CCHFV vOTU protease inhibitors, primary screen, biochemical, Pep-AMC substrate, fluorescence; Crimean-Congo hemorrhagic fever virus L polyprotein viral ovarian tumor (vOTU) protease …; AID 651958, 2012; inhibition, % at 11.5 µM; 370,000 compounds, 0.55% hits; in the data active = inhibition above about 30%; also: 0% = vehicle wells with enzyme and 100% = no enzyme wells
PriA SSB inh: inhibitors of Klebsiella pneumoniae PriA binding to SSB C-terminal tail, primary screen, biochemical, AlphaScreen. PriA–SSB C-terminal tail interaction (Klebsiella pneumoniae). AlphaScreen SSBct-PriA binding, biotinylated peptide. inhibition, % at 33 µM. 430,000 compounds, 0.6% hits. AID 1272365, 2023; in the data active = inhibition mostly above about 37%, no sharp cut-off; inactive = mostly below about 20%;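 also: plate controls were negative control peptide for no effect and reference peptide for full effect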
Sa RN4220 lethal: growth inhibition of S. aureus RN4220, primary screen, OD600 | 16 h | inhibition, % (test concentration not listed) | 330,000 compounds, 0.33% hits | AID 1259311, 2017; in the data active = inhibition above about 85%;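 also: plate controls were untreated cells for no effect and reference antibiotic for full effect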
Numbers without * were called inactive; / = no result shown; ! = a repeat was not active. Rows were chosen to be rich in hits. Some 1.4% of all compounds tested hit in one or more screens of this group.

SMILES	ugtP null kill	Mtb hypoxia inh	CCHF vOTU inh	PriA SSB inh	Sa RN4220 lethal
CCn1c2ccccc2c2cc(C=Nn3c(C)nnc3C)ccc21	-15.6	4.6	/	-12.1	7.3
COc1ccc2nc(N(CCCn3ccnc3)C(=O)Cc3ccc(F)cc3)sc2c1	/	/	/	39.0*	/
O=C(CSc1nnc(-c2ccco2)o1)NCCc1ccccc1	3.7	38.2*	9.3	-5.8	0.9
COc1ccccc1C(=O)NC(=S)Nc1ccc(N2CCCC2)cc1	1.2	-7.5	6.6	6.3	3.4
Cn1c(S(=O)(=O)c2ccc([N+](=O)[O-])cc2)nc(Br)c1Br	95.0*	-3.0	-12.3	1.1	98.0*
CCCCc1ccc(-c2csc(-c3ccccn3)n2)cc1	/	/	/	-20.0	/
Cc1ccc(Oc2ccc(NC(=O)CSc3n[nH]c(N)n3)cc2)cc1	91.5*	2.1	-3.6	-2.1	0.7
COc1cccc(-c2nc(OC(C)C)c3ccccc3n2)c1	93.7*	/	15.1	-11.1	-15.3
O=C(c1ccccc1Cl)N1CCN(c2ccc(-c3ccccn3)nn2)CC1	/	/	/	147.0*	/
COc1ccc(N=NC2C(=O)N(c3ccccc3)N=C2C)cc1 (centres undefined)	10.4	-3.3	-7.5	43.3*	-0.8
O=C(NC(=S)Nc1ccccc1Br)C1CC1	10.3	2.3	11.7	-24.7	4.7
C=CCNc1sc(C(=O)c2ccccc2)c(N)c1-c1nc2ccccc2s1	-16.4	-82.4	/	54.1*	3.0
COc1ccc(C)cc1NC(=O)C(c1ccccc1)N1CCN(CC(=O)N2CCOCC2)CC1 (centres undefined)	3.9	3.5	-5.6	4.9	2.7
c1cc2c(cc1C1CCCCC1)c1c3n2CCCNC3CCC1 (centres undefined)	87.1*	/	15.4	45.0	88.6*
CCC(=O)/C=C1/Sc2ccc(OC)cc2N1CCO	6.7	2.7	4.3	-8.7	4.4
CC(OC(=O)CCC1CCCC1)C(=O)Nc1ccccc1[N+](=O)[O-] (centres undefined)	-1.8	13.2	7.8	42.7*	8.6
COc1ccc(C=CC(=O)c2ccc([N+](=O)[O-])o2)cc1	92.7*	/	/	/	17.8
COc1ccc(/C=C/C(=O)OCC(=O)NC2CCCCC2C)c(OC)c1 (centres undefined)	87.2*	22.2	12.8	-3.4	4.6
CN(C)S(=O)(=O)c1ccc(C(=O)Nc2ccc3c(c2)N(C(=O)C(C)(C)C)CC3)cc1	/	/	/	-5.0	/
O=C(CSc1n[nH]c(-c2ccccn2)n1)Nc1ccc(F)cc1	-10.4	-1.0	-8.1	81.6*	0.7
Cc1c(C(=O)NC2CCN(c3ccc(C(F)(F)F)cn3)C2)cnn1-c1ccccc1 (centres undefined)	/	/	/	8.0	/
Cc1ccc(NC(=O)CSc2ncc(-c3ccc(F)cc3)o2)c(Cl)c1	/	/	/	-28.0	/
COc1ccc(Cl)cc1C(=O)NNC(=S)NC(=O)c1cc(-c2ccccc2)nc2ccccc12	97.3*	4.1	-0.8	-14.4	93.4*
CC(N)c1csc(Nc2ccc(C(=O)c3ccccc3)cc2)n1 (centres undefined)	/	/	27.3	/	/
COc1cccc(-c2coc3cc4oc(=O)c(CCC(=O)O)c(C)c4cc23)c1	-18.3	10.7	15.6	-4.0	2.3
SMILES	ugtP null kill	Mtb hypoxia inh	CCHF vOTU inh	PriA SSB inh	Sa RN4220 lethal
Cc1ccccc1OCC(=O)Nn1c(COc2ccccc2)nc2ccccc2c1=O	98.6*	/	12.7	-5.3	110.5*
CC(=O)N1CCc2c(sc(NC(=O)Cc3ccccc3)c2C(N)=O)C1	7.9	4.7	1.7	115.4*	-0.3
CS(=O)(=O)c1ccc(C(=O)Nc2nc(-c3ccccn3)cs2)cc1	/	/	/	74.9*	/
COc1cc(C=NNc2ccc(S(=O)(=O)Nc3ccccc3C(=O)O)cc2[N+](=O)[O-])ccc1O	9.4	21.5	25.8	49.0*	-3.3
CCn1nccc1C(=O)Nc1ccc(N=Nc2ccccc2)cc1	/	/	/	46.0*	/
CCOC(=O)COc1ccc(/C=C/[N+](=O)[O-])c(OCC(=O)OCC)c1	-10.7	11.0	16.0	-2.6	6.6
O=[N+]([O-])c1ccccc1C=NN1CCN(c2ccccn2)CC1	0.1	2.5	/	38.9*	2.8
O=C(NC(=S)Nc1ccc(S(=O)(=O)Nc2nccs2)cc1)c1cccnc1	/	/	-8.9	3.0	/
O=C(NN=Cc1ccc([N+](=O)[O-])o1)c1cn2ccc3ccccc3c2n1	100.5*	11.4	/	/	52.8
Nc1nc(-c2ccccn2)nc(N)c1Cc1ccc(Cl)cc1Cl	3.3	9.6	-2.6	53.9*	1.0
Cc1c(C(=O)Nc2ccc(S(=O)(=O)Nc3ncccn3)cc2)oc2ccccc12	-2.9	13.6	10.8	-16.2	-0.1
COc1ccc(C2=NN(C(=O)CSc3nc4c(c(=O)n3-c3ccccc3)SCC4)C(c3ccc(F)cc3)C2)cc1 (centres undefined)	/	/	/	-6.0	/
CCC(=O)Nc1nnc(S(=O)(=O)N2CCCCCC2)s1	9.0	6.3	6.8	99.7*	0.7
COc1ccccc1NS(=O)(=O)c1ccc(NN=Cc2ccccc2OCC(=O)O)c([N+](=O)[O-])c1	8.5	0.4	/	42.5*	3.0
CCN1C(=O)N(CC)C(=O)C2(Cc3ccccc3N3CCN(c4ccccc4)CC32)C1=O (centres undefined)	88.5*	3.1	-6.3	-9.8	3.2
C=CCCC(=O)N1C[C@H]2CON(C)[C@H]2C[C@H]1c1ccccc1Br	/	/	-6.4	-3.9	/
CN=c1scc(-c2ccc(OC)cc2)n1/N=C(\C)c1cccnc1	/	/	-5.0	/	/
O=S(=O)(Cc1ccco1)C1CCN(S(=O)(=O)CCCOc2ccccc2)CC1	/	/	/	87.0*	/
CCCn1nc([N+](=O)[O-])c(C(C#N)c2nc3ccccc3s2)c(Cl)c1=O (centres undefined)	15.0	14.2	18.3	55.0*	29.5
Cc1cc(C(C)(C)C)cc(C)c1Cn1c2[n+](c3ccc(C(F)(F)F)cc31)CCCCC2	100.3*	/	9.3	9.8	100.6*
Cc1nn(-c2ccccc2)c(N2CCCC2)c1C=NNc1ccc(S(N)(=O)=O)cc1[N+](=O)[O-]	-15.6	3.7	/	79.8*	5.3
CC(=NNC(=O)C(=O)Nc1cccc(C(F)(F)F)c1)c1ccc(Cl)s1	0.2	20.1	/	-1.6	1.7
C[C@](O)(CNS(=O)(=O)c1ccccc1Br)c1ccc2c(c1)OCO2	/	/	/	2.0	/
O=C(CSc1cccc2cccnc12)NCCc1ccc(Cl)cc1	/	/	/	77.0*	/
CCc1ccc(CSc2nccn2-c2ccccc2)cc1	5.3	/	14.2	63.0*	5.8
CC(=NN=C(N)SC1CC(=O)N(c2ccc(Cl)c(Cl)c2)C1=O)c1cccs1 (centres undefined)	98.8*	1.8	/	2.3	100.3*
O=C(O)c1cccc2c1C(=O)c1ccccc1-2	4.2	-0.9	0.3	5.0	4.4

High-throughput results as filed in PubChem BioAssay.
